Compound activity deposited in PubChem BioAssay by several laboratories.
aDG glyco up: increases alpha dystroglycan glycosylation | Pro5-aDG cells, alpha-DG glycosylation AlphaScreen (IIH6); 0% Pro5, 100% B10-LARGE cell signal | activation, % at 10 µM | hit rate 0.22% among 360,000;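 active means activation of at least 8% versus controls, or a plate z-score of at least 8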;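 further: Pro5 are CHO cells carrying HIG-tagged alpha-DG that lacks glycosylation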
SUMO Mot1 rescue: inhibitors of SUMOylation pathway: yeast Mot1-301 growth rescue. growth rescue, % at 18.8 µM. hit rate 1% among 320,000. AID 2716. S. cerevisiae Mot1-301 growth rescue, ATP luminescence, 38.5C; percent above DMSO median, 100 means doubled;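 active means every valid replicate shows activation above 250% relative to neutral control wells; inactive means the rest, any valid replicate at or below 250%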;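 further: OY570 slx delta 5 strain wells were the positive control but not used for scaling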
FAS TE block: FAS thioesterase (human) inhibition | hit rate 0.67% among 360,000 | AID 602261 | recombinant FAS-TE, OMFH fluorogenic substrate, fluorescence endpoint | inhibition, % at 15 µM;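 active means compounds whose normalised, plate-corrected inhibition of enzyme fluorescence in the single-dose primary screen is 50% or more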;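 further: 0% = DMSO with enzyme and 100% = substrate without enzyme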
Yeast superoxide: yeast age-related superoxide inhibition as caloric restriction mimetic; S. cerevisiae aged cells, superoxide DHE fluorescence; stronger effect = lower value; superoxide response (% of plate mean), % at 10 µM; hit rate 0.18% among 330,000; AID 2690;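 active means superoxide response under a set limit, about three screen SD below normal, cut at about 65% in these data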;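 further: yeast aged for seven days with compound at 30 °C before DHE staining; 100% = average MFI of all compound-treated wells on the plate with controls excluded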
H9c2 protect: protects H9c2 cardiomyocytes from peroxide injury. H2O2 injury protection, ATPLite, 2 h. hit rate 0.63% among 360,000. protection from H2O2 cell death, % at 20 µM;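 active means compounds giving at least 50% protection of heart cells from peroxide-induced death in the single-dose screen, raw or plate-pattern-corrected value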;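 further: 0% = DMSO wells with peroxide and 100% = DMSO wells without peroxide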
MPTP inh: inhibitors of mitochondrial permeability transition pore. isolated mouse mitochondria, Ca2+ swelling absorbance, 30 min. inhibition, % at 10 µM. hit rate 1.4% among 360,000. AID 602449;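 active means inhibition of 50% or more, scaled per plate between neutral and stimulator controls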;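 further: 0% = DMSO wells given calcium and 100% = 1 mM EGTA wells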
An asterisk follows results filed as active; nt = no result given; + = active, no number. In the library only some 3.8% were active in any assay of this set; here they are far more common.

SMILES | aDG glyco up | SUMO Mot1 rescue | FAS TE block | Yeast superoxide | H9c2 protect | MPTP inh
CC(C)NC(=S)Nc1c(N)[nH]c(=O)[nH]c1=O | 0 | 343* | -8 | 106 | -6 | 0
Cc1cc(O)c(C(C[N+](=O)[O-])c2ccc(Cl)cc2)c(=O)o1 (configuration not stated) | 0 | -5 | -1 | 117 | -4 | 13
CCCNC(=O)C1(CC2CC(c3ccccc3)=NO2)CCN(C(=O)C2(C)CC2)CC1 (configuration not stated) | 0 | 355* | -11 | 101 | 0 | -2
CC1CCN(c2ccc3nnc(CCC(=O)N4CCN(c5ccc(F)cc5)CC4)n3n2)CC1 | 0 | 3 | 8 | 102 | -6 | -1
COc1ccc2ncc(S(=O)(=O)c3ccccc3)c(N3CCC4(CC3)OCCO4)c2c1 | 0 | 49 | 43 | 97 | 11 | 2
CN(CC(=O)Nc1ccc(F)cc1)C(=O)CCc1nc2ccccc2c(=O)[nH]1 | 0 | -17 | -7 | 84 | 60* | -1
O=C(Nc1ccccc1)c1nc[nH]c1C(=O)NCCNC(=O)c1[nH]cnc1C(=O)Nc1ccccc1 | 0 | 35 | -8 | 108 | 52* | -1
CCc1ccc(NC(=O)Cn2c3[n+](c4c(F)c(F)ccc42)CCCCC3)cc1 | 0 | 708* | 3 | 110 | 8 | 1
CC(=O)Nc1ccc(S(=O)(=O)N2CCN(S(=O)(=O)N3CCC(C)CC3)CC2)cc1 | 0 | 0 | -9 | 96 | 2 | 2
C=CCc1cccc(/C=N/NC(=O)CCC(=O)Nc2ccc(F)cc2)c1O | 1 | 13 | 13 | 101 | 57* | 9
O=C1/C(=C/c2ccccc2)CCc2ccc(Cl)nc21 | 0 | nt | -1 | nt | 5 | 0
Cc1ccc(C(=O)N/N=C\c2ccc(-c3ccc(Cl)cc3)o2)cn1 | 0 | 25 | 5 | 83 | 60* | 12
CNc1ccc(Br)cc(C(=O)/C=C/c2cccc(OC)c2OC)c1=O | 0 | 11 | -4 | 96 | 18 | 4
Oc1ccc(C2=Nn3c(nnc3-c3ccco3)SC2)cc1O | 0 | -11 | -4 | 90 | 69* | 1
CCn1cc(C(=O)NCCc2ccc(C)cc2)c(=O)c2cc(S(=O)(=O)N(C)C)ccc21 | nt | -2 | nt | 107 | nt | nt
COc1ccc(COc2cc(-c3cccc(OC)c3)nc3ccc(NC(=O)c4cccnc4)cc23)cc1 | -1 | -10 | 33 | 94 | 91* | -1
COc1ccc([C@H]2N[C@]3(CCCN(Cc4ccc(Cl)cc4)C3=O)[C@H]3C(=O)N(Cc4ccccc4)C(=O)[C@@H]23)cc1 | 0 | nt | 23 | nt | -4 | 0
CCN(C(=O)CN1C(=O)NC2(CCC(C)CC2)C1=O)C1CCCCC1 (configuration not stated) | 0 | nt | -4 | nt | 7 | -1
O=C(CCc1nc2ccccc2c(=O)[nH]1)NNC(=O)c1ccc(F)cc1 | 0 | 9 | -2 | 103 | 78* | 1
CCN(C1CCS(=O)(=O)C1)S(=O)(=O)c1ccc2ccccc2c1 (configuration not stated) | 0 | 325* | -2 | 95 | -5 | -1
CC(C)(C)OC(=O)NCC12C=CC(O1)C1C(=O)N(Cc3ccccc3)C(=O)C12 (configuration not stated) | 0 | 9 | -2 | 105 | 80* | 3
COc1cc(NC(=O)c2ccco2)c(OC)cc1NC(=O)c1cc(OC)c(OC)c(OC)c1 | 0 | 38 | -4 | 95 | 74* | 1
COc1ccc(NCc2n[nH]c(=O)c3ccccc23)cc1 | 0 | -5 | -6 | 108 | 76* | 0
Nc1cc([N+](=O)[O-])ccc1Nc1ccc(O)cc1 | 0 | -19 | 8 | 63* | 12 | 1
c1ccc2sc(NC3=NCN(C4CCCCC4)CN3)nc2c1 | 0 | -6 | -6 | 94 | -15 | -1
SMILES | aDG glyco up | SUMO Mot1 rescue | FAS TE block | Yeast superoxide | H9c2 protect | MPTP inh
O=C(C1CCCN(C2CC(=O)N(c3ccc(Cl)cc3)C2=O)C1)N1CCCC1 (configuration not stated) | 0 | 266* | -6 | 104 | -1 | 0
Cc1ccc2nc(Cl)c3nnnn3c2c1 | 0 | 382* | 27 | 131 | -15 | 3
COc1cccc2c(SCC(=O)N/N=C/c3ccc(O)c(O)c3)cc(C)nc12 | 0 | -4 | -5 | 92 | 67* | 0
CCCn1c(=O)c2[nH]c(-c3ccc(OCC(=O)Nc4ccc(C#N)cc4)cc3)nc2n(CCC)c1=O | 0 | 0 | 1 | 99 | 94* | 2
COCCNC(=O)/C(C#N)=c1\s/c(=C\c2ccccc2OC(F)F)c(=O)n1Cc1ccccc1 | nt | 4 | nt | 93 | nt | nt
CC(=O)Nc1ccc(-c2ccnc3c2CC(C)(C(=O)NC(C)C)O3)cc1 (configuration not stated) | 0 | nt | -12 | nt | 0 | 0
